Test results from PubChem BioAssay AID488984 (The Scripps Research Institute Molecular Screening Center, 2010).
The source made the active and inactive calls. Rule as the data show it: active = inhibition above about 55%; inactive = the rest.

Each compound was assayed on SARS coronavirus 3C-like protease (3CLpro, nsp5) (assay: blockers of SARS 3CLpro activity – biochemical, fluorescence, set 2, late-stage follow-up (AID 488984)). Settings: recombinant 3CLpro, fluorogenic peptide cleavage; at 100 µM; hits give high values.
In the case of `CC(C)(C)NC(=O)C(c1cccnc1)N(C(=O)c1cccc2c1CCCC2)c1ccc(OCF)cc1` (stereo not drawn), the inhibition is reported as 16% (inactive). For `CC(C)(C)NC(=O)C(c1cccnc1)N(C(=O)Cc1cccnc1)C1CC1` (stereo not drawn), the inhibition was 7.01% (inactive). For `Cc1nccn1CC(=O)N(c1ccc(C(C)(C)C)cc1)C(C(=O)NC(C)(C)C)c1ccsc1` (stereo not drawn), the inhibition was 0.41% (inactive). For `CC(C)(C)NC(=O)C(c1ccsc1)N(C(=O)c1ccco1)c1ccc(OC(F)F)cc1` (stereo not drawn), the inhibition was 25.9% (inactive). In the case of `CC(C)(C)NC(=O)C(c1cccnc1)N(C(=O)c1n[nH]c2ccccc12)c1ccc(C(C)(C)C)cc1` (stereo not drawn), the inhibition is reported as 20.6% (inactive). `CC(C)(C)NC(=O)C(c1ccsc1)N(C(=O)Cn1cnc2ccccc21)c1ccc(C(C)(C)C)cc1` (stereo not drawn) was tested, and the inhibition was 1.78% (inactive). For `CC(C)c1ccc(N(C(=O)c2ccc(C(F)(F)F)nc2)C(C(=O)NC(C)(C)C)c2ccsc2)cc1` (stereo not drawn), the inhibition was 8.21% (inactive). With `CC(C)(C)NC(=O)C(c1cccnc1)N(C(=O)Cc1cccnc1)c1ccc(OCF)cc1` (stereo not drawn) the inhibition was 18.7% (inactive). For `CC(C)(C)NC(=O)C(c1ccsc1)N(C(=O)c1ccc(C(F)(F)F)nc1)C1CC1` (stereo not drawn), the inhibition was 11.3% (inactive). With `CC(C)c1ccc(N(C(=O)c2n[nH]c3ccccc23)C(C(=O)NC(C)(C)C)c2cccnc2)cc1` (stereo not drawn) the inhibition was 13.2% (inactive). For `CC(C)(C)NC(=O)C(c1cccnc1)N(C(=O)c1n[nH]c2ccccc12)C1CC1` (stereo not drawn), the inhibition was 9.27% (inactive). For `CC(C)c1ccc(N(C(=O)Cc2cccnc2)C(C(=O)NC(C)(C)C)c2cccnc2)cc1` (stereo not drawn), the inhibition was 2.83% (inactive). For `Cc1nc2ccccc2n1CC(=O)N(c1ccc(NC(=O)C(C)C)cc1)C(C(=O)NC(C)(C)C)c1ccsc1` (stereo not drawn), the inhibition was 0.26% (inactive).
